# Experiments:
# Test in all cases: DAPPL (digital affinity profiling via proximity ligation, sequencing); 10 mM Tris-HCl pH 7.5, 50 mM NaCl, 1 mM DTT, 4% glycerol, room temperature, 30 min; GST-TFs on glutathione beads, 16-mer random dsDNA library, 0.1% formaldehyde crosslink after washing; high values mean tight binding
# Conditions in all cases: protein: recombinant; tags: N-terminal GST; dsDNA, one strand shown
# FLI1 = molecular target: T1, FLI1 (Homo sapiens, UniProt Q01543 1-452)
# T1 sequence: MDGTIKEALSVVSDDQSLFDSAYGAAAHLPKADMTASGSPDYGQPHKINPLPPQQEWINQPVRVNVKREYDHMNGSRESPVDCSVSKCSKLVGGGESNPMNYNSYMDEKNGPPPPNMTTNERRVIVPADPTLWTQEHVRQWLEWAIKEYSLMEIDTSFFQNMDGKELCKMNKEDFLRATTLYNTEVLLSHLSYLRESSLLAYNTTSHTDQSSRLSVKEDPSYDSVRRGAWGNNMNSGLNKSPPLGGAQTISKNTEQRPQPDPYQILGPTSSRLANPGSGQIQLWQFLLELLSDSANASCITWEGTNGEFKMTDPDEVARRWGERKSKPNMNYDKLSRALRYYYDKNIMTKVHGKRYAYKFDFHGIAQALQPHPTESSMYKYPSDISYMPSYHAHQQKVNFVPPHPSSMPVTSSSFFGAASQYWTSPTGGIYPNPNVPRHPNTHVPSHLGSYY
# Procedure, shortened: (§1)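 Each value of binding signal is a hexamer's read frequency for a factor divided by the same hexamer's frequency in the tag-only sample. Barcoded, bead-captured GST fusions of human transcription factors made in yeast were pooled with that sample and incubated with 200 nmole of a random double-stranded 16-mer DNA library in Tris/NaCl/DTT/glycerol buffer at room temperature for 30 min. Washing, 0.1% formaldehyde crosslinking, proximity ligation, PCR and Illumina NextSeq500 sequencing followed.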
# ELK1 = molecular target: T2, ELK1 (Homo sapiens, UniProt P19419 1-428)
# T2 sequence: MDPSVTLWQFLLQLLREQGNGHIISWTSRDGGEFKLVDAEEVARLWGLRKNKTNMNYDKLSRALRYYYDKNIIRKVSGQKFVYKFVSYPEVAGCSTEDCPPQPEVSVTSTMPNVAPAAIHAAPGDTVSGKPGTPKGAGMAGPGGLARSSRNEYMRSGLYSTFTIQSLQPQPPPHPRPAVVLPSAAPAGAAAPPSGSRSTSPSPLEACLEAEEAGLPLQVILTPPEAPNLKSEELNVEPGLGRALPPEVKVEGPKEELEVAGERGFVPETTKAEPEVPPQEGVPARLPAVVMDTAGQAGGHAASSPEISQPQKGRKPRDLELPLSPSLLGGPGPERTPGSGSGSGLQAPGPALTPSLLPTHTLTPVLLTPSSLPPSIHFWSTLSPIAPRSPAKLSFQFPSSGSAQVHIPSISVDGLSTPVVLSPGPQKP
# Procedure, shortened: as §1
# GABPA = molecular target: T3, GABPA (Homo sapiens, UniProt Q06546 1-454)
# T3 sequence: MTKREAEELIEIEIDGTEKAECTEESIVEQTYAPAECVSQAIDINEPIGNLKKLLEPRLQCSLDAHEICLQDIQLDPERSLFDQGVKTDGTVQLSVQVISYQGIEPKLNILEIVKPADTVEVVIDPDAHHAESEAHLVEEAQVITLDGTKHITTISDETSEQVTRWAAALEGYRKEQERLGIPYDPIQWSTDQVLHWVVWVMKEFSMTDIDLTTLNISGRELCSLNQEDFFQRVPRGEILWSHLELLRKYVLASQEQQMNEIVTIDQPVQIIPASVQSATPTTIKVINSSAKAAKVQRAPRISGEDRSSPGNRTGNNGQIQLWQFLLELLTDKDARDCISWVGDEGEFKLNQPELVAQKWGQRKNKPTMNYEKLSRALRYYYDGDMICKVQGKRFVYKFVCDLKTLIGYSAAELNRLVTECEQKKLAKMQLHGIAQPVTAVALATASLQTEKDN
# Procedure, shortened: as §1
# ERG = molecular target: T4, ERG (Homo sapiens, UniProt P11308 1-479)
# T4 sequence: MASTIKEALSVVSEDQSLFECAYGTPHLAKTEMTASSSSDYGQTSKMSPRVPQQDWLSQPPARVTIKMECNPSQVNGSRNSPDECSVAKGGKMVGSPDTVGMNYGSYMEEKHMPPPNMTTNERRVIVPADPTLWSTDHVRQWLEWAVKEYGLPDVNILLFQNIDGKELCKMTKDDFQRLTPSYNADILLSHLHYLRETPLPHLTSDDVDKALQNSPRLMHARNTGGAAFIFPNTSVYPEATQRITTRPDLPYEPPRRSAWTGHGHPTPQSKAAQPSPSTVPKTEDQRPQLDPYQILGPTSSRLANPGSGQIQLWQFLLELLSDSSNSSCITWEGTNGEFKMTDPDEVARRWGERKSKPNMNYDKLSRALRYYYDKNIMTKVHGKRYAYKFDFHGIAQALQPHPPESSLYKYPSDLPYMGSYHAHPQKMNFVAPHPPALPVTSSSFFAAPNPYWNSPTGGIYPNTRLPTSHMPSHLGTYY
# Procedure, shortened: as §1
# ELF1 = ELF1 (Homo sapiens, UniProt P32519 1-619)
# Sequence of ELF1 (P32519 whole entry): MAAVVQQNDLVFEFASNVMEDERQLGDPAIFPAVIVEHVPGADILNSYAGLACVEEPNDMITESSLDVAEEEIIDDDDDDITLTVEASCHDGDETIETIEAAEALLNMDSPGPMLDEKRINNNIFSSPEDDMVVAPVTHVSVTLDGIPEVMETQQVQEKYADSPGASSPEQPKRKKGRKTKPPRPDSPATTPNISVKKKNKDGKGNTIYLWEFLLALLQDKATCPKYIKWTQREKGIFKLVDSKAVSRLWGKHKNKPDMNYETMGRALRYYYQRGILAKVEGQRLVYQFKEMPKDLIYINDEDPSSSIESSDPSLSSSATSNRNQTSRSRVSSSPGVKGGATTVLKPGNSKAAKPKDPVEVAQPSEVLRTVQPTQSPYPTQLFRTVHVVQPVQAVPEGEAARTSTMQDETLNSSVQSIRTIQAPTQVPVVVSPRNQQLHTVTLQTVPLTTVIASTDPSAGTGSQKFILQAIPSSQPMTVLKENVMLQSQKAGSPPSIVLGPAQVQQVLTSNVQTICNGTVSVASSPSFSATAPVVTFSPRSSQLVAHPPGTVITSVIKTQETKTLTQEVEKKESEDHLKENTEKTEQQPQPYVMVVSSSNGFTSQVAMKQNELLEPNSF
# Procedure, shortened: as §1
# EHF = molecular target: T5, EHF (Homo sapiens, UniProt Q9NZC4 1-300)
# T5 sequence: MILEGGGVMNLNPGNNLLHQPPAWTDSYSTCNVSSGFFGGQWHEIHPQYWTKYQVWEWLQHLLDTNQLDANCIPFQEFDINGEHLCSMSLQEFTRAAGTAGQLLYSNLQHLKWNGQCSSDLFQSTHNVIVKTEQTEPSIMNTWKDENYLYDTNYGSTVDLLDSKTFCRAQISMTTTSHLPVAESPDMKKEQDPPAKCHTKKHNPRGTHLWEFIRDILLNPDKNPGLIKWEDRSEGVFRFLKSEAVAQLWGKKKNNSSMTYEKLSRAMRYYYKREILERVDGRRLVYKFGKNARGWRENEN
# Procedure, shortened: as §1
# SPI1 = SPI1 (Homo sapiens, UniProt P17947 1-270)
# Procedure, shortened: as §1
# SPIB = SPIB (Homo sapiens, UniProt Q01892 1-262)
# Sequence of SPIB (Q01892 whole entry): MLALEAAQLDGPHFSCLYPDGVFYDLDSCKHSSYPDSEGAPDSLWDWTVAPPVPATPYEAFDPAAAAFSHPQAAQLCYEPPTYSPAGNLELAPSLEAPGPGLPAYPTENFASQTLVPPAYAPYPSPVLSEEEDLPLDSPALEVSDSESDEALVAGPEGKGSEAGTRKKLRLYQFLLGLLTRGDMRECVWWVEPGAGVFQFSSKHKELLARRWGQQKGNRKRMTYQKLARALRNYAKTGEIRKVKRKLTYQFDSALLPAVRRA
# Procedure, shortened: as §1
# ELK3 = molecular target: T6, ELK3 (Homo sapiens, UniProt P41970 1-407)
# T6 sequence: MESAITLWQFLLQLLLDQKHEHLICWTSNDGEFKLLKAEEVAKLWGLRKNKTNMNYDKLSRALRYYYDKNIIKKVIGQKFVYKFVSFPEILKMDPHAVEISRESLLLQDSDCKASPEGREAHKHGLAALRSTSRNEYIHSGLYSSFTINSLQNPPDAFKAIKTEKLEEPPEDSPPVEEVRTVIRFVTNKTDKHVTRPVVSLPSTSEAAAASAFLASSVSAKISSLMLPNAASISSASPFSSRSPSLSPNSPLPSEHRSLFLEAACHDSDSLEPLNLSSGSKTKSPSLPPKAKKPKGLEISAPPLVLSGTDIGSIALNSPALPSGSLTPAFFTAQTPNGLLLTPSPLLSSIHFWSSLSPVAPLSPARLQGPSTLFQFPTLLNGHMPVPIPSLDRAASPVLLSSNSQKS
# Procedure, shortened: as §1
# FEV = molecular target: T7, FEV (Homo sapiens, UniProt Q99581 1-238)
# T7 sequence: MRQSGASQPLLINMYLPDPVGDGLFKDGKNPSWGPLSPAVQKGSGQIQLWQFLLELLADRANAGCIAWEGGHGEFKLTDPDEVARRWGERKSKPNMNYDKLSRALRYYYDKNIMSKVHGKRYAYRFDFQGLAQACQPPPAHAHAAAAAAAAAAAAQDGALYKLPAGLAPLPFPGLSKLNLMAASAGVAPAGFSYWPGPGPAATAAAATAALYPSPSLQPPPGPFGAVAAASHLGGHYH
# Procedure, shortened: as §1
# ETV5 = ETV5 (Homo sapiens, UniProt P41161 1-510)
# Sequence of ETV5 (P41161 whole entry): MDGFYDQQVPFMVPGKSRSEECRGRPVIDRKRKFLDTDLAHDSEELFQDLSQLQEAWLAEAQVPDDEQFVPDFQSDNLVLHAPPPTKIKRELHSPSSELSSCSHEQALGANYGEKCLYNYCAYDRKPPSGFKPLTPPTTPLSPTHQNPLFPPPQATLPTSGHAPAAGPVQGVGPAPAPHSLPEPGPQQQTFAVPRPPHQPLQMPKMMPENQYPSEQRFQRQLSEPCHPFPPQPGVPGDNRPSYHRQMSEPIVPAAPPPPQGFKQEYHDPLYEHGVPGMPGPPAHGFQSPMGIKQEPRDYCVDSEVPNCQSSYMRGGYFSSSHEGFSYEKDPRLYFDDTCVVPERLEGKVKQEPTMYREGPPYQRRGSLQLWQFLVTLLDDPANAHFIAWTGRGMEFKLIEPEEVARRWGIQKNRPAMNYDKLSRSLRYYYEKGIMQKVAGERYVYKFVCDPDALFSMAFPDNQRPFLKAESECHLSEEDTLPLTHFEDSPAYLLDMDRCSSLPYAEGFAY
# Procedure, shortened: as §1
# SPIC = molecular target: T8, SPIC (Homo sapiens, UniProt Q8N5J4 1-248)
# T8 sequence: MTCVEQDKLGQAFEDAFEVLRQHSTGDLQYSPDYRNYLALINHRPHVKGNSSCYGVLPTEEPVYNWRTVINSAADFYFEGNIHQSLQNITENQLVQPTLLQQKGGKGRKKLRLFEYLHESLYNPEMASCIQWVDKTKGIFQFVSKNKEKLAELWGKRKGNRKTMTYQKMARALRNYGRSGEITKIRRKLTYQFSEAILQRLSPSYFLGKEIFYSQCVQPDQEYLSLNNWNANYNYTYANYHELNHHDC
# Procedure, shortened: as §1
# ELF4 = ELF4 (Homo sapiens, UniProt Q99607 1-663)
# Sequence of ELF4 (Q99607 whole entry): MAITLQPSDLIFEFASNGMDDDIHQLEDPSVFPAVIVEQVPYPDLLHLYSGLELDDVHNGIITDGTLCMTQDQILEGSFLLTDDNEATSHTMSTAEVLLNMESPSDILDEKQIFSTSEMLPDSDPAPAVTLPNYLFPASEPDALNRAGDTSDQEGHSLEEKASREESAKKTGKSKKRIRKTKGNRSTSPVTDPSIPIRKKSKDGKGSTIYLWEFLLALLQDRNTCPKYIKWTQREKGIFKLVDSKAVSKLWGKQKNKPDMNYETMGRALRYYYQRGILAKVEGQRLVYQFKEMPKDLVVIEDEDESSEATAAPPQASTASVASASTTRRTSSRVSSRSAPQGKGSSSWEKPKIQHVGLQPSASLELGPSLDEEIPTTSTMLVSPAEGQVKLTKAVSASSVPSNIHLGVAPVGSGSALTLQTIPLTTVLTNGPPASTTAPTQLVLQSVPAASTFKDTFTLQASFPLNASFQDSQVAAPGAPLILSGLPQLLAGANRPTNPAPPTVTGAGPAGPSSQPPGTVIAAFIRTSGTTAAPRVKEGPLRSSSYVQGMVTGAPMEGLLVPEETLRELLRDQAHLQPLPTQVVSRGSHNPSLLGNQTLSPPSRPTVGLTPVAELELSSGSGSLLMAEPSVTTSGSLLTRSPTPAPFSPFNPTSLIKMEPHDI
# Procedure, shortened: as §1
# ELK4 = molecular target: T9, ELK4 (Homo sapiens, UniProt P28324-2 1-405)
# T9 sequence: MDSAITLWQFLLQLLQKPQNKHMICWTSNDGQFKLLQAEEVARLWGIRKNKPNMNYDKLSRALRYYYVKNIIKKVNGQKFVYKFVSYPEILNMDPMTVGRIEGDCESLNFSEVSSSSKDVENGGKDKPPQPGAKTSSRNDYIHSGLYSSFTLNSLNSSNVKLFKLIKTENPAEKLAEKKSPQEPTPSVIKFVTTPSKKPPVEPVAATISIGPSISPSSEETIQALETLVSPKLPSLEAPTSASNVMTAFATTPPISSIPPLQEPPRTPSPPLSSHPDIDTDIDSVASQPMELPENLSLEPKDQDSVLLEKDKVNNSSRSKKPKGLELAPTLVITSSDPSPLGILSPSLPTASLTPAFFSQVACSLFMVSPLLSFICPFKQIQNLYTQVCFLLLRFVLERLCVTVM
# Procedure, shortened: as §1
# ETV2 = molecular target: T10, ETV2 (Homo sapiens, UniProt O00321 1-342)
# T10 sequence: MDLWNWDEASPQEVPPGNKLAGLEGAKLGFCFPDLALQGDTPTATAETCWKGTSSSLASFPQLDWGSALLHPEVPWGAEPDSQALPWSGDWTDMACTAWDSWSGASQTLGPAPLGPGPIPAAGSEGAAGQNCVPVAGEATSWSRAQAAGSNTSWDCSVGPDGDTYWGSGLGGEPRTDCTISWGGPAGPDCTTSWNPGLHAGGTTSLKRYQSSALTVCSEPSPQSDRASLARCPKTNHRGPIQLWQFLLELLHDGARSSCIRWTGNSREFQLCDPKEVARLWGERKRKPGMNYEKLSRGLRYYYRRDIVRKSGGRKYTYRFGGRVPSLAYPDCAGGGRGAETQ
# Procedure, shortened: as §1
# ELF3 = molecular target: T11, ELF3 (Homo sapiens, UniProt P78545 1-371)
# T11 sequence: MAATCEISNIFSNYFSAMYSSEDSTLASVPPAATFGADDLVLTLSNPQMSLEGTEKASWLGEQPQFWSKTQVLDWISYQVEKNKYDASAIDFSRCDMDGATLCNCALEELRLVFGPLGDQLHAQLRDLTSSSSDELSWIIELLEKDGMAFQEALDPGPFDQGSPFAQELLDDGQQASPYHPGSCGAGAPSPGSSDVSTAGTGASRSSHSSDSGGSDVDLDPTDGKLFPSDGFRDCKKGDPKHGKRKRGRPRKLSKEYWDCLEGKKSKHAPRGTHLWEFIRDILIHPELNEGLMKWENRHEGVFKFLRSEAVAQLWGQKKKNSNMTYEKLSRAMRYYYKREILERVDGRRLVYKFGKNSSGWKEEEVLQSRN
# Procedure, shortened: as §1
# ETV1 = ETV1 (Homo sapiens, UniProt P50549 1-477)
# Sequence of ETV1 (P50549 whole entry): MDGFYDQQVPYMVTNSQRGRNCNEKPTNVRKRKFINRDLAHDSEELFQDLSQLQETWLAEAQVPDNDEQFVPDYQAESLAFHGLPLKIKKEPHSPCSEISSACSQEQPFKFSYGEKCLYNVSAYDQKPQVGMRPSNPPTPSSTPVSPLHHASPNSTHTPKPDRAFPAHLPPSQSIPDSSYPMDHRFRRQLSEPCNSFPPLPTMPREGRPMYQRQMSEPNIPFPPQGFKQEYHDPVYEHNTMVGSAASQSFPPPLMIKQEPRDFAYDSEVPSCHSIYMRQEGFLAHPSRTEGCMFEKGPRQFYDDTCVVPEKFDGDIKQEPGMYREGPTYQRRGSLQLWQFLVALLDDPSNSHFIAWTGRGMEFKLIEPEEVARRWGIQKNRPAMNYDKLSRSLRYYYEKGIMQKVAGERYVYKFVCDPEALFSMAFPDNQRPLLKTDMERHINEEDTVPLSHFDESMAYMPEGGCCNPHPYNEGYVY
# Procedure, shortened: as §1
sequence,measurement,setting,value
CCGGAC,binding signal,FLI1,"1.47 fold enrichment (6-mer frequency, TF over GST control)"
same,binding signal,ELK1,"1.48 fold enrichment (6-mer frequency, TF over GST control)"
same,binding signal,GABPA,"1.41 fold enrichment (6-mer frequency, TF over GST control)"
same,binding signal,ERG,"1.74 fold enrichment (6-mer frequency, TF over GST control)"
same,binding signal,ELF1,"1.44 fold enrichment (6-mer frequency, TF over GST control)"
same,binding signal,EHF,"1.56 fold enrichment (6-mer frequency, TF over GST control)"
same,binding signal,SPI1,"1.41 fold enrichment (6-mer frequency, TF over GST control)"
same,binding signal,SPIB,"1.57 fold enrichment (6-mer frequency, TF over GST control)"
same,binding signal,ELK3,"1.38 fold enrichment (6-mer frequency, TF over GST control)"
same,binding signal,FEV,"2.05 fold enrichment (6-mer frequency, TF over GST control)"
same,binding signal,ETV5,"1.57 fold enrichment (6-mer frequency, TF over GST control)"
same,binding signal,SPIC,"1.22 fold enrichment (6-mer frequency, TF over GST control)"
same,binding signal,ELF4,"1.44 fold enrichment (6-mer frequency, TF over GST control)"
same,binding signal,ELK4,"1.15 fold enrichment (6-mer frequency, TF over GST control)"
same,binding signal,ETV2,"1.39 fold enrichment (6-mer frequency, TF over GST control)"
same,binding signal,ELF3,"1.45 fold enrichment (6-mer frequency, TF over GST control)"
same,binding signal,ETV1,"1.53 fold enrichment (6-mer frequency, TF over GST control)"
